The values below come from PubChem BioAssay (NCI).

Among the test systems are NCI-H23 lung; NCI-H226 lung; NCI-H322M lung; HOP-62 NSCLC; NCI-H460 lung; NCI-H522 lung; A549/ATCC NSCLC; 786-0 renal; COLO 205 colon; DU-145 prostate; K-562 leukemia; MALME-3M melanoma; MDA-MB-231 breast; RXF 393 renal; SF-268 CNS; SF-295 CNS; SF-539 CNS; UACC-257 melanoma; M14 melanoma.
What all share (assay): NCI-60 one-dose screen, 48 h (100 = growth as untreated, 0 = no growth, -100 = all killed)
Details in all cases: 10 µM

The panel holds about 83,000 compounds, 20% with a hit somewhere; the sample as a whole holds those more often.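 Testing used 96-well plates and a 48-hour single-concentration exposure. Example: -40 means 40% of the starting cells died.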 Unmarked numbers belong to inactive results. Calls of active or inactive are those of the source. How the source made its calls: active means growth percent below 10; inactive means the rest.

As to `CCN(CC)CCNc1ccc(CO)c2sc3ccccc3c(=O)c12`, the growth with NCI-H23 lung is 44.9%; in the experiment on NCI-H226 lung it was 35.9%; in the experiment on NCI-H322M lung it was 50.9%; with HOP-62 NSCLC, 43.3%; with NCI-H460 lung it was 14.5%; with NCI-H522 lung it was -17.8% (active). Besides, the growth in the experiment on A549/ATCC NSCLC is 24.2%; in the experiment with 786-0 renal, 49.6%; in the experiment on COLO 205 colon it was 11.9%; in the experiment on DU-145 prostate it was 39.3%; in the experiment on K-562 leukemia, 63.4%; in the experiment with MALME-3M melanoma, 39.8%. For the same molecule, the growth is 50.1% in the experiment with MDA-MB-231 breast; 36.6% with RXF 393 renal; 40.5% with SF-268 CNS; 44.9% with SF-295 CNS; 50% in the experiment with SF-539 CNS; 11.6% with UACC-257 melanoma. In addition, the growth with M14 melanoma was 57.5%.
For `c1ccc2c(N3CCCCC3)ncnc2c1`, the growth was 86.4% in the experiment with NCI-H23 lung; 87.2% in the experiment on NCI-H226 lung; 117% with NCI-H322M lung; 100% in the experiment on HOP-62 NSCLC; 97.8% in the experiment on NCI-H460 lung; 47.6% in the experiment with NCI-H522 lung. Besides, the growth is 86.9% in the experiment with A549/ATCC NSCLC; 98.7% with 786-0 renal; 88.5% in the experiment on COLO 205 colon; 112% in the experiment with DU-145 prostate; 94.3% in the experiment on K-562 leukemia; 142% in the experiment with MALME-3M melanoma. Moreover, the growth in the experiment with MDA-MB-231 breast was 96.5%; in the experiment on RXF 393 renal it was 105%; with SF-268 CNS, 102%; with SF-295 CNS it was 109%; with SF-539 CNS, 85.3%; with UACC-257 melanoma it was 90.2%. Besides, in the experiment with M14 melanoma, the growth is 100%.
As for `Clc1ccc(-c2n[nH]c3c2Cc2ccccc2-3)cc1Cl`, the growth in the experiment on NCI-H23 lung is 84.6%; in the experiment with NCI-H226 lung, 94.4%; in the experiment on NCI-H322M lung it was 91.6%; in the experiment with HOP-62 NSCLC, 95.1%; with NCI-H460 lung, 105%; with NCI-H522 lung it was -7.44% (active). For the same molecule, the growth is 37.5% in the experiment with A549/ATCC NSCLC; 104% in the experiment on 786-0 renal; 115% in the experiment with COLO 205 colon; 130% with DU-145 prostate; 92.4% in the experiment with K-562 leukemia; 102% in the experiment with MALME-3M melanoma. Also, the growth in the experiment with MDA-MB-231 breast is 98%; in the experiment with RXF 393 renal, 154%; in the experiment with SF-268 CNS, 109%; in the experiment with SF-295 CNS, 99.5%; in the experiment on SF-539 CNS it was 95.6%; in the experiment on UACC-257 melanoma it was -6.12% (active). Moreover, the growth in the experiment on M14 melanoma is 100%.
`O=C(CCl)Nc1ccc2c(c1)C(=O)c1ccc(NC(=O)CCl)cc1C2=O`: the growth with NCI-H23 lung was -68.7% (active); in the experiment with NCI-H226 lung, -11.6% (active); with NCI-H322M lung, -36.5% (active); in the experiment with HOP-62 NSCLC it was -64.7% (active); with NCI-H460 lung it was -45.9% (active); in the experiment on NCI-H522 lung, -65.2% (active). For the same molecule, the growth in the experiment on A549/ATCC NSCLC is 0.12% (active); with 786-0 renal it was -66.9% (active); with COLO 205 colon it was -50.8% (active); in the experiment on DU-145 prostate, -55.7% (active); with K-562 leukemia, -14.9% (active); in the experiment with MDA-MB-231 breast it was -48.2% (active). The growth was -86% (active) with RXF 393 renal; -66.6% (active) in the experiment with SF-268 CNS; -22.6% (active) in the experiment with SF-295 CNS; -92.2% (active) in the experiment on SF-539 CNS; -12.2% (active) in the experiment with UACC-257 melanoma; -55.5% (active) with M14 melanoma.
Consider `O=C(O)C(O)c1ccccc1` (stereo unspecified), for which the growth in the experiment on NCI-H23 lung was 101%; with NCI-H226 lung, 99.1%; in the experiment with NCI-H322M lung, 99.6%; in the experiment on HOP-62 NSCLC it was 116%; with NCI-H460 lung, 107%; in the experiment on NCI-H522 lung, 103%. For the same molecule, the growth in the experiment on A549/ATCC NSCLC is 105%; with 786-0 renal, 98.8%; with COLO 205 colon, 109%; in the experiment with DU-145 prostate it was 106%; with K-562 leukemia, 111%; in the experiment on MALME-3M melanoma, 99.9%. Moreover, the growth was 107% in the experiment on MDA-MB-231 breast; 102% in the experiment with RXF 393 renal; 98.8% with SF-268 CNS; 107% in the experiment on SF-295 CNS; 94% with SF-539 CNS; 102% with UACC-257 melanoma. The growth with M14 melanoma was 97.8%.
Consider `C/C(=N\O)C1(O)CCCCC1`, for which the growth in the experiment with NCI-H23 lung is 99.5%; in the experiment on NCI-H226 lung, 97.7%; in the experiment on NCI-H322M lung, 87.6%; with HOP-62 NSCLC, 106%; in the experiment on NCI-H460 lung, 98.3%; with NCI-H522 lung it was 92.8%. For the same molecule, the growth in the experiment with A549/ATCC NSCLC was 102%; with 786-0 renal, 99%; in the experiment with COLO 205 colon, 99.4%; in the experiment on DU-145 prostate it was 100%; in the experiment with K-562 leukemia, 106%; with MALME-3M melanoma, 114%. The growth in the experiment on MDA-MB-231 breast is 94.7%; in the experiment on SF-268 CNS it was 82.7%; with SF-295 CNS it was 110%; with SF-539 CNS it was 99.2%; with UACC-257 melanoma it was 98.3%; with M14 melanoma it was 110%.
Turning to `Cc1cc(/C=C/c2ccc3cc(N(C)C)ccc3[n+]2C)c(C)n1-c1ccccc1`, the growth in the experiment with NCI-H23 lung is -6.43% (active); with NCI-H226 lung, -75.1% (active); in the experiment on NCI-H322M lung, 2.15% (active); in the experiment with HOP-62 NSCLC it was -81.5% (active); in the experiment with NCI-H460 lung, -64.8% (active); with NCI-H522 lung it was -31.7% (active). Besides, the growth was -44.9% (active) in the experiment on A549/ATCC NSCLC; -15.9% (active) in the experiment on 786-0 renal; -79.5% (active) with COLO 205 colon; -39.2% (active) in the experiment with DU-145 prostate; 0.995% (active) with K-562 leukemia; -56.9% (active) in the experiment with MALME-3M melanoma. In addition, the growth was -18.9% (active) in the experiment on MDA-MB-231 breast; -96.2% (active) in the experiment with RXF 393 renal; -1.17% (active) in the experiment on SF-268 CNS; -33.6% (active) in the experiment with SF-295 CNS; -39.5% (active) with UACC-257 melanoma; -71.3% (active) in the experiment on M14 melanoma.
Turning to `CCCNc1ccc(C2=NCCCN2)cc1`, the growth was 95.6% with NCI-H23 lung; 104% in the experiment with NCI-H226 lung; 88.7% with NCI-H322M lung; 94.9% with HOP-62 NSCLC; 103% with NCI-H460 lung; 94.2% in the experiment with NCI-H522 lung. Moreover, the growth with A549/ATCC NSCLC is 79.2%; in the experiment with 786-0 renal, 88.9%; in the experiment with COLO 205 colon, 99.5%; in the experiment on DU-145 prostate, 103%; in the experiment on K-562 leukemia, 89.8%; with MDA-MB-231 breast it was 98.7%. Further, the growth in the experiment on SF-268 CNS is 98.9%; in the experiment with SF-295 CNS, 91%; with SF-539 CNS, 102%; in the experiment with UACC-257 melanoma, 99.8%; in the experiment on M14 melanoma, 96.1%.
With `COC(=O)c1cccc(Br)c1`, the growth in the experiment with NCI-H23 lung was 102%; in the experiment with NCI-H226 lung, 106%; in the experiment on NCI-H322M lung, 97.5%; with HOP-62 NSCLC, 92%; in the experiment on NCI-H460 lung, 109%; in the experiment with NCI-H522 lung, 102%. The growth with A549/ATCC NSCLC is 116%; with 786-0 renal it was 110%; with COLO 205 colon, 121%; with DU-145 prostate, 111%; in the experiment on K-562 leukemia it was 121%; in the experiment with MALME-3M melanoma it was 111%. Also, the growth with MDA-MB-231 breast is 111%; with RXF 393 renal, 146%; in the experiment on SF-268 CNS, 108%; with SF-295 CNS, 102%; with SF-539 CNS it was 98.7%; in the experiment with UACC-257 melanoma it was 112%. Further, the growth with M14 melanoma was 101%.
